# Most compounds without a hit are left out; they make up all but 18% or so of the library.
# IL-1B inflam inh – inflammasome signaling inhibition, IL-1 beta readout; THP-1 LPS/ATP IL-1B secretion, AlphaLISA, 16 h; hits give low values; activity change, % at 57.5 µM; AID 743279; 4.7% of 360,000 active; in the data active means activity change below about -50%; inconclusive means mostly about -30% to -49%
#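 THP-1 cells pretreated 1 hr with compounds (up to 57.5 uM final), then stimulated with LPS (250 ng/mL final) plus ATP (1.25 mM final); secreted IL-1B measured by AlphaLISA after 16 hr, decreased signal indicating inhibition.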
# RORgamma inh – ROR gamma (mouse) transcription inhibition; 5.4% of 310,000 active; Potency, µM (doses to about 53.6 µM), inactives show at the top dose activity change, negative = inhibition, usual class: inhibitors; Drosophila S2 Gal4-RORgamma UAS-luciferase reporter, 20 h; further: potency means the concentration at half of the fitted maximal effect; nearly all actives have a fitted effect of over 60% in size
# Target sequence (P51450 whole entry, looked up, the tested form may be a part): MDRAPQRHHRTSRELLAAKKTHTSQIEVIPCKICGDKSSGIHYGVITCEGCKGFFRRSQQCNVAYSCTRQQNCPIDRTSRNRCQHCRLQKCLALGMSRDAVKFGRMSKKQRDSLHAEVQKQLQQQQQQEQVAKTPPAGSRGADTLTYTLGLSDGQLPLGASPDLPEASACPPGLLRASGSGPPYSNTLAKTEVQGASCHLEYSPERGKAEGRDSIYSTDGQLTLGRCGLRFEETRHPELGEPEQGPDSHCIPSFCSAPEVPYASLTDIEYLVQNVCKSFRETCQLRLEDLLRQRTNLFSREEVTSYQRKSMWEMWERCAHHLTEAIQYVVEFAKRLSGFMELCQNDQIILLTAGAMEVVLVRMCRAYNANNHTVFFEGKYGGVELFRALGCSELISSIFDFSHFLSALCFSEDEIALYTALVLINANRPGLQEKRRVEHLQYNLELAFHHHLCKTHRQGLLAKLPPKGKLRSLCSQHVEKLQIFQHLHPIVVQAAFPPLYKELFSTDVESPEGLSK
#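 In this cell-based reporter format, copper sulfate (700 uM final) drives Gal4–ROR gamma fusion expression from a metallothionein promoter in Drosophila Schneider cells; compounds preincubated 1 hr, reporter read after 20 hr at ambient temperature.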
# VP16 counter – Gal4-VP16 reporter inhibition counter-screen. Drosophila S2 Gal4-VP16 UAS-luciferase, luminescence, 20 h. Potency, µM (top dose mostly 53.6 µM), without a hit: at the highest dose activity, negative = inhibition, hits mostly inhibitors. 3.5% of 310,000 active;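 further: Gal4-VP16 expression switched on by copper sulfate through the metallothionein promoter; potency means the concentration at half of the fitted maximal effect; nearly all actives have a fitted effect of over 50% in size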
# DT40 TDP1 no CPT – qHTS for Inhibitors of human tyrosyl-DNA phosphodiesterase 1 (TDP1): qHTS in cells in absence of CPT | DT40 Tdp1-/- hTDP1 cells, no CPT, ATP luminescence, 48 h | Potency, µM (titrated, usually from 46.2 µM), without a hit: at the highest dose activity change, negative = growth inhibition, most hits filed as inhibitors | 15% of 420,000 active | AID 686978, 2013; further: potency means the concentration at half of the fitted maximal effect; nearly all actives have a fitted effect of over 55% in size
#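 Readout: luminescence from CellTiter-Glo after 30 min in the dark at RT. Cells: DT40 Tdp1-/- with stable hTDP1, 400/well. Exposure: compounds alone, ≥48 hr, 37 °C.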
# LDHA inh – blocks human lactate dehydrogenase A | AID 1347041 | activity change, % (values are at about 110 or 230 µM) | 0.15% of 480,000 active | P00338 | purified LDHA, NADH/diaphorase-resazurin fluorescence; hits give low values; in the data active means activity change below about -30%; inconclusive means mostly about -25% to -30%;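 further: plate controls were DMSO wells for no effect and wells without enzyme for full effect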
#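 Resorufin fluorescence (ex540/em590), read at 0 and 20 min after diaphorase/resazurin addition, reports the NADH left after a 5 min room-temperature reaction of 2 nM human LDH5 with 0.06 mM NADH and 0.2 mM pyruvate.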
# DT40 TDP1 CPT – growth inhibition of DT40 Tdp1-/-;hTDP1 cells with camptothecin (screen for TDP1 inhibitors); chicken DT40 Tdp1-/-;hTDP1 cells + 20 nM CPT, ATP luminescence, 48 h; Potency, µM (series often up to 46.2 µM), for inactives: at the top dose activity change, negative = growth inhibition, hits mostly inhibitors; 12% of 420,000 active; AID 686979; further: potency means the concentration at half of the fitted maximal effect; nearly all actives have a fitted effect of over 55% in size
#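 Chicken DT40 Tdp1-/- cells complemented with human TDP1, 400 cells/well, exposed to compounds plus 20 nM camptothecin for at least 48 h at 37 C; viability read as ATP content by CellTiter-Glo luminescence.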
# * = called active by the depositor; ? = inconclusive; . = no result shown. Unless noted, the call rests on the fitted dose curve; in most records, active means well fitted curve in the direction sought with a large enough effect; inconclusive means small, poorly fitted or top-dose-only effect, or another doubt; inactive means no such curve, though single readings can be large; an effect the other way counts as inactive or inconclusive. Unless noted, on the % scale 0 is the no-effect control and ±100 the full control effect.
SMILES,IL-1B inflam inh,RORgamma inh,VP16 counter,DT40 TDP1 no CPT,LDHA inh,DT40 TDP1 CPT
COC(=O)c1ccc(Nc2cc(C)nc3ccc(OC)cc23)cc1,.,.,.,.,-12,.
CCN1C(=O)COc2ccc(-c3nc(NC(=O)c4cccs4)sc3C)cc21,.,.,.,.,3,.
O=c1cc(-c2ccccc2O)oc2cc(O)cc(O)c12,.,-23%,-18%,21µM*,.,30µM*
CCCCN1CC(c2nc3ccccc3n2CCCCOc2ccc(C)c(C)c2)CC1=O (configuration not stated),.,.,.,7.3µM*,0,10µM*
O=c1cc(CN2CCN(c3ccc(F)cc3)CC2)c2cc3c(cc2o1)CCCC3,35,-9%,-3%,?,-2,18µM*
CC(=O)N1c2ccc(S(=O)(=O)N3CCC(C(=O)Nc4ccc(F)cc4)CC3)cc2CC1C (configuration not stated),-15,?,?,13µM*,-3,18µM*
NC(=O)CSc1nnc(NC(=O)C2CC(=O)N(c3ccc(F)cc3)C2)s1 (configuration not stated),0,20%,8%,21µM*,-7,-2%
Cn1cc(Cl)c(C(=O)NNC(=S)NCc2ccco2)n1,-6,20%,-4%,?,3,?
O=C(NCCn1cc(SCc2ccc(Cl)cc2)c2ccccc21)c1cccs1,.,.,.,?,2,?
CCc1cc(CC)n(-c2nc3c(c(=O)n(CC)c(=O)n3C)n2Cc2ccc(OC)cc2)n1,.,.,.,.,-7,.
CC1(C)CC(NC(=O)c2nc(-c3ccc4cc[nH]c4c3)no2)CC(C)(C)N1,.,.,.,.,0,.
COC(=O)/C(=N/Nc1ccc(C)cc1)N1CCCc2ccccc21,?,14%,-5%,?,-1,12µM*
COc1cc(/C=C(\C#N)c2nc3ccccc3n2C)cc(OC)c1O,7,2%,-10%,-8%,4,?
COc1ccccc1C(CNC(=O)C1CC(=O)N(Cc2ccccc2)C1)N1CCCC1 (configuration not stated),-8,.,.,4.6µM*,-2,-2%
Cc1noc(C)c1S(=O)(=O)N(C)C(C)c1cc2ccccc2o1 (configuration not stated),.,.,.,.,10,.
CC(=O)c1ccc(N2CCN(C(=O)c3nn(C)c4c3CS(=O)(=O)c3ccccc3-4)CC2)cc1,-10,11%,-4%,?,0,?
Cc1ccc(N(CC(=O)N2CCN(c3ccc(Cl)cc3)CC2)S(=O)(=O)c2c(C)noc2C)cc1,.,.,.,23µM*,1,?
c1ccc(-c2ccccc2OCCOCCN2CCOCC2)cc1,8,-26%,1%,-4%,-45*,-17%
Cc1ccccc1NC(=O)C1Cc2ccccc2CN1C(=O)OCc1ccccc1 (configuration not stated),-5,7%,16%,21µM*,4,?
COc1ccc(OC)c(NC(=S)N2c3ccccc3CC2C)c1 (configuration not stated),13,36%,-1%,-1%,7,-26%
CCOCCCNCc1cccc(C)c1,.,.,.,.,-2,.
O=C(c1ccc(C(F)(F)F)cc1)N1CCCN(C2CC2)CC1,.,.,.,.,4,.
Cc1ccc(Nc2nc(N)c(C#N)c(CC#N)c2C#N)cc1,-97*,20%,5%,2%,-2,-15%
Cc1cc(OC(C)C(=O)Nc2cccc(-c3nc4ccccc4o3)c2)cc(C)c1Cl (configuration not stated),.,.,.,16µM*,-2,?
COc1ccc(-c2cc(C(=O)OCC(=O)Nc3ccc4c(c3)OCO4)c3ccccc3n2)cc1,-8,-1%,-6%,21µM*,3,?
SMILES,IL-1B inflam inh,RORgamma inh,VP16 counter,DT40 TDP1 no CPT,LDHA inh,DT40 TDP1 CPT
COc1ccc(CN2CCn3ncc(C(=O)Nc4cc(C)cc(C)c4)c3C2=O)cc1,-4,?,?,?,-4,5.8µM*
COC(=O)c1cccc(NC(=O)c2ccccc2)c1,-20,1%,-9%,-13%,1,-6%
COc1ccc(C(=O)CC2(O)C(=O)N(CCc3ccccc3)c3ccc(Br)cc32)cc1OC (configuration not stated),.,.,.,?,-1,16µM*
COc1ccc(S(=O)(=O)NCCSCc2ccc(Cl)cc2)cc1NC(C)=O,-15,.,.,26µM*,-4,?
COc1cccc(CNc2nc3cc(-c4cscc4C)sc3c(=O)n2C)c1,-57*,.,.,21µM*,-6,?
O=[N+]([O-])c1ccccc1NC1CCN(Cc2ccccc2)CC1,?,5%,3%,-26%,-2,-2%
CN1C(=O)/C(=C/c2ccccc2Cl)Sc2ccc(C(=O)NCc3cccnc3)cc21,-69*,37%,-10%,?,-9,?
NC(=O)c1ccc(Nc2nc(C(N)c3ccccc3Cl)cs2)cc1 (configuration not stated),-17,.,.,?,-4,?
O=C1CSc2ccc(C(=O)OCC(=O)NC3CCCc4ccccc43)cc2N1 (configuration not stated),.,.,.,.,0,.
O=S(=O)(NCc1ccco1)c1cnc(Cl)c(Br)c1,.,8%,5%,5%,-3,-4%
COc1cccc(CNCc2ccc(OC)c3ccccc23)c1OC,-84*,-8%,3%,16µM*,-11,21µM*
CC(C)(C)c1n[nH]c2c1CCCC2,17,11µM*,-21%,-30%,-4,8%
